Measurements from PubChem BioAssay AID463173 (ICCB-Longwood Screening Facility, Harvard Medical School, 2010).
Hit rate of the full screen: of about 52,000 compounds, about 4,300 (8.3%) were called active. This is one part of a sample in which actives are shown more often than they occur. No stated cut-off is given here; in the data, active means survival mostly below about 52% (no sharp cut-off); inactive means mostly above about 56%.

system: DeltatarO mutant; assay: growth inhibition of S. aureus wild type versus tarO mutant, primary screen, teichoic acid synthesis inhibitors, RN4220, OD600 (AID 463173); conditions: OD600, 18 h, active compounds read low, screened at 18.75 µg/mL (by protocol)

Row | SMILES | survival
1 | O=C(CSc1nc(-c2ccccc2)nc2c1CCCC2)c1ccc(F)cc1 | 83% (inactive)
2 | CCS(=O)(=O)N1CCC(C(=O)NCCC(C)C)CC1 | 87% (inactive)
3 | CCCc1cc(=O)[nH]c(Nc2cc(Cl)cc(Cl)c2)n1 | 6% (active)
4 | CCOCN(C(=O)Cn1c(C)nc2ccccc21)c1c(C)cccc1CC | 125% (inactive)
5 | Cc1cc(C)cc(OCc2cc(=O)n3cc(C)sc3n2)c1 | 81% (inactive)
6 | COc1ccc(-c2noc(CSc3nnc(-c4ccncc4)n3-c3ccc(C)cc3)n2)cc1OC | 67% (inactive)
7 | Cc1oc(-c2ccc(C(=O)N(C)Cc3ccccc3)cc2)nc1CN1CCc2ccccc21 | 119% (inactive)
8 | C#CCn1c(=NC(=O)c2ccc3c(c2)OCCO3)sc2cc(OC)c(OC)cc21 | 102% (inactive)
9 | COc1ccc(C(=O)Nc2cc(-c3nc4ncccc4o3)ccc2C)cc1Br | 40% (active)
10 | Cc1ccc(C)c(NC(=O)CSc2nncn3c2cc2sccc23)c1 | 69% (inactive)
11 | Cc1ccc(-c2nc(C)c(CCNS(=O)(=O)c3ccc(F)c(C(F)(F)F)c3)s2)cc1 | -4% (active)
12 | COc1ccc(C(CC(=O)NCc2ccccc2Cl)N2Cc3ccccc3C2=O)cc1OC (configuration not stated) | 80% (inactive)
13 | CC1CCN(c2cc3c(cc2F)c(=O)c(S(=O)(=O)c2cccc(Cl)c2)cn3Cc2ccccc2)CC1 | 80% (inactive)
14 | O=C(Nc1noc2ccccc12)c1c(F)cccc1F | 87% (inactive)
15 | Cc1ccc(Sc2c(C)nn(C(=O)c3ccc(Br)cc3)c2C)cc1 | 16% (active)
16 | COc1cc(CNC(=O)c2ccc3nc(CCc4ccccc4)oc3c2)cc(OC)c1OC | 80% (inactive)
17 | Cc1ccccc1OC(=O)c1snnc1C | 90% (inactive)
18 | C1=C(c2cccs2)OC(c2cccs2)=CC1c1cccs1 | 52% (inactive)
19 | CCCC(O)=NS(=O)(=O)c1ccc(N=NN(C)C)cc1 | 94% (inactive)
20 | COc1ccc(NC(=O)CN(c2cccc(C)c2C)S(=O)(=O)c2ccccc2)cc1OC | 61% (inactive)
21 | O=C(NCCCN1CCN(c2ccccc2F)CC1)c1ccc2nc(CCc3ccccc3)oc2c1 | 87% (inactive)
22 | Cc1cc(C)c(NC(=O)CN2C(=O)CCSc3ccc(S(=O)(=O)N4CCCC4)cc32)c(C)c1 | 84% (inactive)
23 | O=C(c1ccccc1Cl)N1CCCCC1CCN1CCCCC1 (configuration not stated) | 100% (inactive)
24 | CCN(CC)c1ccc(C2C(C(=O)Nc3ccccc3C)=C(C)Nc3ncnn32)cc1 (configuration not stated) | 99% (inactive)
25 | CCOC(=O)Cn1c(=O)oc2cc(S(=O)(=O)N3CCN(c4cccc(Cl)c4)CC3)ccc21 | 65% (inactive)

Row | SMILES | survival
26 | CCOc1cccc2sc(NC(=O)c3ccc(S(=O)(=O)N4CCc5ccccc54)cc3)nc12 | 71% (inactive)
27 | Cc1ccc(-c2[nH]c3c(c2-c2c(-n4cccc4)n(C)c(=O)[nH]c2=O)c(=O)[nH]c(=O)n3C)cc1 | 65% (inactive)
28 | CC(C)NC(=O)c1nn(C)c2c1CS(=O)(=O)c1ccccc1-2 | 51% (active)
29 | CCOC(=O)C1CCN(C(=O)Cn2ncc3c4ccccc4n(Cc4ccccc4F)c3c2=O)CC1 | 84% (inactive)
30 | O=C(NCc1ccccc1Cl)c1ccc2nc(Cc3ccccc3)oc2c1 | 60% (inactive)
31 | COc1cc(NC(=O)N2CCN(c3cc(-c4noc(C)n4)ccc3C)CC2)cc(OC)c1OC | 55% (inactive)
32 | COC(=O)c1c(C)sc(-c2c(-c3ccc4c(c3)OCCO4)[nH]c3[nH]c(=O)[nH]c(=O)c23)c1O | 50% (inactive)
33 | COc1ccccc1C(=O)Nc1nc2n(n1)C(c1ccc(F)cc1)C=C(c1ccc(Cl)cc1)N2 (configuration not stated) | 49% (inactive)
34 | Cc1cc(C)cc(-n2c(SCC(=O)N3CCCCC3)nc3c([nH]c4ccccc43)c2=O)c1 | 88% (inactive)
35 | COc1ccc(CNC(=O)Cn2ncc3c([nH]c4ccccc43)c2=O)cc1 | 91% (inactive)
36 | CCOc1ccccc1CNC(=O)c1cnn(-c2ccc(C)cc2)c1-n1cccc1 | 37% (active)
37 | O=c1c2c3c(sc2nc(NCCO)n1-c1ccccc1)CCCC3 | 92% (inactive)
38 | Cc1ccc(-c2nc3cc(NC(=O)c4cc5ccccc5o4)ccc3o2)cc1Cl | 139% (inactive)
39 | O=C(NCCCN1CCN(c2cccc(Cl)c2)CC1)c1cnn(-c2ccc(F)cc2)c1-n1cccc1 | 32% (active)
40 | c1ccc(CNc2nnnn2-c2ccccc2)cc1 | 93% (inactive)
41 | CCOc1ccc(-n2c(=O)c3c(C)c(C)sc3n(Cc3c(F)cccc3Cl)c2=O)cc1 | 96% (inactive)
42 | O=S(=O)(c1ccccc1)c1nc(-c2cccs2)oc1N1CCCCC1 | 116% (inactive)
43 | Cc1ccc(CCNC(=O)C2CCCN(Cc3nc(-c4cccc(Cl)c4)oc3C)C2)cc1 (configuration not stated) | 25% (active)
44 | C=CCNC(=O)CN1CCC(n2nnc3cc(C(F)(F)F)ccc32)CC1 | 79% (inactive)
45 | CC(C)Cn1cc(NC(=O)N2CCN(c3ccc(F)cc3)CC2)c2ccccc2c1=O | 99% (inactive)
46 | Cc1nn(-c2ccccc2)c(OC(=O)C(C)C)c1Sc1ccccc1 | 48% (inactive)
47 | Cc1cccc(C)c1NC(=O)CCSCCc1ccccn1 | 86% (inactive)
48 | Cc1c(Cl)cccc1-n1ncc(C(=O)NC2CCCC2)c1C1CCN(C(=O)OC(C)(C)C)CC1 | 102% (inactive)
49 | O=c1c2nncn2ccn1-c1ccc(F)c(F)c1 | 90% (inactive)
50 | CCOC(=O)c1cnc2ccccc2c1Nc1ccc(N2CCOCC2)cc1 | 63% (inactive)

Row | SMILES | survival
51 | CCOC(=O)c1c(NC(=O)c2ccc(S(=O)(=O)N(CC)CC)cc2)sc2c1CCCCC2 | 72% (inactive)
52 | CN(c1ccccc1)S(=O)(=O)c1nnc(NC(=O)c2ccco2)s1 | 47% (inactive)
53 | CC(C)CCNC(=O)C1CCN(C(=O)c2cc3sccc3n2Cc2ccc(Cl)cc2)CC1 | 40% (active)
54 | CC(=O)c1ccc(NC(=O)c2nc(-c3ccccc3)n(-c3ccccc3)n2)cc1 | 87% (inactive)
55 | O=c1oc2ccccc2cc1-c1nc(-c2cccc(Cl)c2)cs1 | 102% (inactive)
56 | Cc1cccc(NC(=O)c2cc3c(=O)n(Cc4cccnc4)ccc3nc2C)c1 | 0% (active)
57 | Cc1ccc2nc(N(Cc3cccnc3)C(=O)C3COc4ccccc4O3)sc2c1 (configuration not stated) | 94% (inactive)
58 | CSc1ccc(CCNC(=O)C(C)n2nc(C)c3c(C)n(-c4ccccc4)nc3c2=O)cc1 (configuration not stated) | 46% (active)
59 | CCOC(=O)c1ccc(-n2c(CCC(=O)O)ccc2-c2ccccc2)cc1O | 43% (active)
60 | CCOC(=O)C1CCN(C(=O)Cc2cccc3ccccc23)CC1 | 82% (inactive)
61 | CC(C(=O)NCc1ccccc1)n1ccc2cc(S(=O)(=O)N3CCCC3)ccc21 (configuration not stated) | 20% (active)
62 | CCOC(=O)C1CCN(C(=O)c2nn(-c3ccc(OC)c(Cl)c3)c(=O)c3c2c2ccccc2n3C)CC1 | 76% (inactive)
63 | COC(=O)c1ccccc1NC(=O)CSc1n[nH]c(CC(C)C)n1 | 47% (inactive)
64 | Cc1ccc2onc(CNC(=O)Nc3cc(F)ccc3F)c2c1 | 49% (inactive)
65 | Cc1ccc(NC(=O)C2CCN(S(=O)(=O)c3cccs3)CC2)cc1 | 40% (active)
66 | CN1CCN(C(=O)C23CC4CC(CC(C4)C2)C3)CC1 | 111% (inactive)
67 | CCN(Cc1ccccc1)C(=O)Cn1c(=O)n(Cc2ccccc2)c(=O)c2c1c1cc(OC)ccc1n2C | 59% (inactive)
68 | CC1CCCCN1CCCNC(=O)c1sc2ncccc2c1-n1cccc1 (configuration not stated) | 25% (active)
69 | COc1cccc(NC(=O)C2CCCN(S(=O)(=O)c3cccc4nonc34)C2)c1 (configuration not stated) | 90% (inactive)
70 | O=C(Cn1nc(C(F)(F)F)c2c1CCCC2)Nc1ccc(F)c(Cl)c1 | 62% (inactive)
71 | CCOc1ccc(CNC(=O)c2cccc(NC(=O)N3CCSc4ncccc43)c2)cc1OC | 92% (inactive)
72 | CCOc1ccc(NC(=O)Cn2c(=O)n(CCCCC(=O)NCc3ccc4c(c3)OCO4)c(=O)c3ccccc32)cc1 | 85% (inactive)
73 | Cc1ccc(N(CC(C)C)S(=O)(=O)c2nnc(NC(=O)c3ccco3)s2)cc1 | 44% (active)
74 | CC1CN(C(=O)N2CCC(C(=O)NCCCc3ccccc3)CC2)c2cc(Cl)ccc2O1 (configuration not stated) | 56% (inactive)
75 | CCCCCCSc1nc(N)c2c3c(sc2n1)CCCC3C (configuration not stated) | -7% (active)

Row | SMILES | survival
76 | Cc1ccc(C(=O)Nc2nnc(S(=O)(=O)N3CCc4ccccc43)s2)cc1 | 26% (active)
77 | O=C(/C=C\c1ccc2c(c1)OCO2)NC1CC(=O)N(c2cccc(F)c2)C1 (configuration not stated) | 67% (inactive)
78 | C=CCc1ccccc1OCCSc1nc(-c2ccccc2F)nc2cc(=O)[nH]n12 | 99% (inactive)
79 | COC(=O)c1ccc(Cl)cc1NC(=O)Nc1nnc(N(C)C2CCCCC2)s1 | 81% (inactive)
80 | Cc1cccc(-n2ncc(C(=O)NCc3ccco3)c2C2CCN(C(=O)OC(C)(C)C)CC2)c1 | 81% (inactive)
81 | CSCCC(NS(=O)(=O)c1cccs1)C(=O)Nc1ccc(C)c(Cl)c1 (configuration not stated) | 74% (inactive)
82 | CSc1nc2sc3c(c2c(=O)n1-c1ccccc1C)CCCC3 | 97% (inactive)
83 | CCc1ccc(S(=O)(=O)NCc2cccn2Cc2cccc(C)c2)cc1 | 79% (inactive)
84 | COCCCNC(=O)CSc1nc2nc(C)c(Cc3ccccc3Cl)c(C)n2n1 | 61% (inactive)
85 | O=C(O)CCN1CCCC1 | 78% (inactive)
86 | Cn1nnnc1SCCNCc1ccc(OCc2ccc(Cl)cc2)cc1 | 68% (inactive)
87 | CCN(C(=O)CN(C)S(=O)(=O)c1ccc2c(c1)c(=O)n(C)c(=O)n2C)c1ccc(OC)cc1 | 90% (inactive)
88 | CCC(=O)N1c2nc(C(C)C)nn2C2(CCCCC2)[C@@H]2CCCC[C@@H]21 | 81% (inactive)
89 | CCOC(=O)c1cc(C)n(CC2CCC(C(=O)Nc3ccc(C)cc3)CC2)c1C (configuration not stated) | 98% (inactive)
90 | O=C1CCSC2(C(=O)N(Cc3ccc(F)cc3)c3ccccc32)N1c1ccccc1 (configuration not stated) | 78% (inactive)
91 | O=C(CN1CCC(N2CCCCC2)CC1)Nc1ccc2c(c1)OCCO2 | 96% (inactive)
92 | COc1cc(OC)c(NC(c2nnc(-c3ccccc3)o2)c2ccc(F)cc2Cl)cc1Cl (configuration not stated) | 61% (inactive)
93 | CC(C)(C)Nc1nc(OCC#N)nc(N2CCOCC2)n1 | 113% (inactive)
94 | COc1ccc(NC(=O)N(Cc2ccco2)C2CCN(C(C)=O)CC2)c(OC)c1 | 88% (inactive)
95 | COc1ccc(NC(=O)CSc2nncn3c2cc2occc23)c(OC)c1 | 69% (inactive)
96 | CCN(CC)S(=O)(=O)c1nnc(NC(=O)c2ccccc2Cl)s1 | 70% (inactive)
97 | O=C(Nc1ccccc1O)c1ccccn1 | 77% (inactive)
